PubChem BioAssay
Inconclusive results are not listed. Calls of active or inactive are those of the source. Rule as the data show it, unless noted: active = response above about 15%; inactive = the rest.

Key:
[1] = yeast TOR pathway RPL19A-GFP modulators, primary screen, cell-based, S. cerevisiae, multiplex flow cytometry (AID 1862; in the data active = percent of DMSO control GFP below about 86%;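 also: lower values mimic rapamycin by blocking the RPL19A rise seen in DMSO cells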); conditions: S. cerevisiae RPL19A-GFP strain, flow cytometry fluorescence, 3 h; at 10 µM; stronger effect = lower value
[2] = modulators of MEP2-GFP levels in yeast, primary screen, S. cerevisiae, multiplex flow cytometry (AID 1867;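 active = GFP response, as percent of the DMSO control, above the screen-wide mean plus 3 SD, about 139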;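 also: median GFP channel fluorescence of barcode-gated MEP2-GFP cells measured by flow cytometry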); conditions: S. cerevisiae MEP2-GFP strain, 3 h, at 10 µM, stronger effect = higher value, 100% means same as DMSO wells
[3] = modulators of CIT2-GFP expression in yeast, primary screen, S. cerevisiae, GFP fusion, multiplex flow cytometry (AID 1870;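 active = percent response above a set limit, the screen-wide mean plus 3 SD, cut at about 130% in these data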;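 also: barcoded CIT2-GFP strain pooled with four other GFP strains with rapamycin as positive control; median GFP fluorescence per well over plate mean of DMSO wells so 100% = DMSO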); conditions: 3 h, at 10 µM, stronger effect = higher value
[4] = modulators of LAP4-GFP expression in yeast, primary screen, S. cerevisiae, multiplex flow cytometry (AID 1873;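 active = GFP signal, as percent of the solvent control, above the screen mean plus 3 SD, about 149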); conditions: 3 h, at 10 µM, stronger effect = higher value
[5] = modulators of AGP1-GFP expression in yeast TOR pathway, primary screen, cell-based, multiplex flow cytometry, S. cerevisiae (AID 1887;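 active = GFP signal above the screen-wide mean plus 3 SD, that is over about 124.5% of the solvent control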;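 also: AGP1-GFP fusion strain of S. cerevisiae within a five-strain barcoded multiplex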); conditions: 3 h, at 10 µM, stronger effect = higher value
[6] = inhibitors of CD8+ T cell-vesicle binding, pilot screen, LFA-1/ICAM-1 modulator project, MLPCN validation set, flow cytometry (AID 2523;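 active = response below a set limit, under 55% cells CD8-positive and vesicle-bound, and CD8 cells' 90th-percentile brightness under 279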;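 as to vesicle binding response: mean PE anti-B7-1 fluorescence of CD8+ cells relative to row control; 100% = QL9-loaded vesicles with DMSO vehicle in the same plate row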); conditions: 2C mouse CD8+ T cells, at 7 µM, stronger effect = lower value; double positive events: measured here: CD8+/vesicle+ event percentage
[7] = target: Integrin beta-1 (Homo sapiens) + Integrin alpha-4 (Homo sapiens) (UniProt P13612+P05556); test: inhibition of HUTS-21 binding to VLA-4, pilot screen, VLA-4 allosteric modulator project, U937 cells, HUTS-21 mAb, flow cytometry, validation set (AID 2674;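 active = inhibition above 50%, about 3 SD of the validation set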;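 also: antibody binding induced by the VLA-4 ligand LDV present at three times its Kd; 0% = LDV ligand with antibody and no compound and 100% = antibody without LDV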); conditions: HUTS-21 LIBS mAb binding, at 6.7 µM, stronger effect = higher value, binding induced by LDV ligand
Sequence of Integrin beta-1 (Homo sapiens) + Integrin alpha-4 (Homo sapiens) (P05556 whole entry, looked up): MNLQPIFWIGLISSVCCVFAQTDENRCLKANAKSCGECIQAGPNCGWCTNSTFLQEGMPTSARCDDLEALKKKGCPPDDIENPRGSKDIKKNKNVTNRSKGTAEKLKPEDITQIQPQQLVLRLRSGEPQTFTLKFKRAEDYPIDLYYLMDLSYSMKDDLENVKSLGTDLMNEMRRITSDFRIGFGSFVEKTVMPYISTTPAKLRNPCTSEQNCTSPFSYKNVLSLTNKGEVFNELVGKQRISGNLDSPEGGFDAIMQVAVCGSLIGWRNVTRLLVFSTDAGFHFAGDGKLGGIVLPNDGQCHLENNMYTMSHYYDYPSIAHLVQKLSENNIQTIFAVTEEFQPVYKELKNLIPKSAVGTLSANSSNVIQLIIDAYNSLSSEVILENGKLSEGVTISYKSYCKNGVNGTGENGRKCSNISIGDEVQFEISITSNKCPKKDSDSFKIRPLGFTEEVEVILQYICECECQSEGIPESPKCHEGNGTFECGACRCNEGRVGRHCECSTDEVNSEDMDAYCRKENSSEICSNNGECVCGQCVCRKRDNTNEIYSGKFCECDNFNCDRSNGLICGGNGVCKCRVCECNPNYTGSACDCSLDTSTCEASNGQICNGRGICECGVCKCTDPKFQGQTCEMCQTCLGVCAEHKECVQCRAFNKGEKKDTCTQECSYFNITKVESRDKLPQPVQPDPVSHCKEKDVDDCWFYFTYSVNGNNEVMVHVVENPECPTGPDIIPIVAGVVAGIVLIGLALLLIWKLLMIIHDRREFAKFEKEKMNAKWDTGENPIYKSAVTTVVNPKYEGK
Sequence of Integrin beta-1 (Homo sapiens) + Integrin alpha-4 (Homo sapiens) (P13612 whole entry, looked up): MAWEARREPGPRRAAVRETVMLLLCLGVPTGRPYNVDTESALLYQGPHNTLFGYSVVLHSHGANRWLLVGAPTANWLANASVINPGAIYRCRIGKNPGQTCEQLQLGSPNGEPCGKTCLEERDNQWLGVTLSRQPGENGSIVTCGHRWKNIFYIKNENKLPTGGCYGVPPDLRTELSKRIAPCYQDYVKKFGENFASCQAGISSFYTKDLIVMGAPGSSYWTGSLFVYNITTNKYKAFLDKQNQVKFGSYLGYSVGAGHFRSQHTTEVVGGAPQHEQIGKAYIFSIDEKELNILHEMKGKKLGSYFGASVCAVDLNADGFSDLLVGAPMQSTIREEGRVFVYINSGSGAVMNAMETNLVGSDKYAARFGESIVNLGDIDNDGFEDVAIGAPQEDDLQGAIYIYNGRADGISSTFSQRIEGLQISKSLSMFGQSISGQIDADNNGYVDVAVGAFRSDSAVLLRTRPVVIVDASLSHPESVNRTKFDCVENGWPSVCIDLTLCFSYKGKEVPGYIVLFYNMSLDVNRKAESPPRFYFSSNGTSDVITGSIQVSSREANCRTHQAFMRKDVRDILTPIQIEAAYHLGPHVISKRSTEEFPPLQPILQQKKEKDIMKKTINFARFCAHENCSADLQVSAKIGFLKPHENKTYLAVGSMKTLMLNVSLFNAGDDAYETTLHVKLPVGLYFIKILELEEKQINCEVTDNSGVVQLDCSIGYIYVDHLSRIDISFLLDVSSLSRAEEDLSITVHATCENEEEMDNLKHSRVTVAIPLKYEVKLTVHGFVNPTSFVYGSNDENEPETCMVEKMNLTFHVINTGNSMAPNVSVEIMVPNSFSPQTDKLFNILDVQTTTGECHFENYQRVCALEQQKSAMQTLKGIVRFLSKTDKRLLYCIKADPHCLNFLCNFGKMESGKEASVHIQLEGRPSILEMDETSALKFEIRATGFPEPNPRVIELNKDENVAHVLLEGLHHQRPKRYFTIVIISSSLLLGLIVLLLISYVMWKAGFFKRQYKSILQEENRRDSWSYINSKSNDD

[8] = superoxide lowering in aged yeast cells, pilot screen, validation compound set (AID 2706;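 active = superoxide response below 65% of plate, a cut near 3 SD across the whole screen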;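 also: yeast exposed to compound for one week at 30 degrees C before staining; 100% = mean of all compound wells on the same plate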); conditions: S. cerevisiae aging, superoxide DHE fluorescence; at 10 µM; stronger effect = lower value
[9] = target: Beta-adrenergic receptor kinase 1 (Homo sapiens) (UniProt P25098); test: GRK2 binders displacing RNA aptamer, biochemical, validation, human GRK2, bead flow cytometry (AID 488806;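 active = aptamer binding inhibition above 30%, about 3 SD of noise from non-fluorescent compounds; inactive = inhibition at or below 30%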); conditions: bead-bound GRK2, FAM-aptamer displacement, at 10 µM, stronger effect = higher value
Sequence of Beta-adrenergic receptor kinase 1 (Homo sapiens) (P25098 whole entry, looked up): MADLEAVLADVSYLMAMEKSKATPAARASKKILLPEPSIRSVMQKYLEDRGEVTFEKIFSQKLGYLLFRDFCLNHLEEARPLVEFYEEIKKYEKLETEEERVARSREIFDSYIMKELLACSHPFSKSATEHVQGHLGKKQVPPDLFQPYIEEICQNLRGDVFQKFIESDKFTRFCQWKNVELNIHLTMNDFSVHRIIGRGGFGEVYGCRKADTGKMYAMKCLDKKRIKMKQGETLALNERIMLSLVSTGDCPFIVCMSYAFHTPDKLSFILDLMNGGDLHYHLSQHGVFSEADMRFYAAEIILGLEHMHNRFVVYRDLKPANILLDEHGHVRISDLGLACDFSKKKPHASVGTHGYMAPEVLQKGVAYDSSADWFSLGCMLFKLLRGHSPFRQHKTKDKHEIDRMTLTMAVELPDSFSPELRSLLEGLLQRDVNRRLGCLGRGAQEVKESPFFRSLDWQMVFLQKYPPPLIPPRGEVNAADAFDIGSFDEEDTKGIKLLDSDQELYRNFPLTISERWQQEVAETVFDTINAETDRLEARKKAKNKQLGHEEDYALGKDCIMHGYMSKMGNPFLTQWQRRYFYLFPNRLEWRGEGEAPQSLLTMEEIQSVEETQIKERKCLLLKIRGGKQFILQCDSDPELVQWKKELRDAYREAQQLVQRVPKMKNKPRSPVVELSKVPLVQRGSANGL

[10] = target: Beta-2 adrenergic receptor (Homo sapiens) (UniProt P07550); test: beta2AR agonists driving receptor internalization, pilot screen, cell-based, FAP fluorogen, flow cytometry, validation set (AID 504459;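 active = percent response above 42, roughly 3 SD of non-fluorescent test compounds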;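 also: agonist-driven loss of surface beta2AR via internalization measured by FAP dye flow cytometry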); conditions: Am2.2-beta2AR cells, FAP surface receptor flow cytometry; at 10 µM; stronger effect = higher value
Sequence of Beta-2 adrenergic receptor (Homo sapiens) (P07550 whole entry, looked up): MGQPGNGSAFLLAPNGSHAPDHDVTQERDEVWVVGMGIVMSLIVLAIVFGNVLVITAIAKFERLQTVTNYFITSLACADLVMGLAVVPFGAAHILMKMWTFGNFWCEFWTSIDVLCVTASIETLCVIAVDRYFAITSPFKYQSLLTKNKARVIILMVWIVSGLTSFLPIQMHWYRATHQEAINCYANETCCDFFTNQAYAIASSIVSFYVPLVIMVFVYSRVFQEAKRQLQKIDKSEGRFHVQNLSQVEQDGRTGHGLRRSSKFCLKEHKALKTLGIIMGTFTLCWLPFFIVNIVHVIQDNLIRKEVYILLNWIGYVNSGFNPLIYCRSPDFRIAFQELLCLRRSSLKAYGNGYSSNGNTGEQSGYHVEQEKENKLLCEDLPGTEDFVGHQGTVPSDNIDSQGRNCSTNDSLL

[11] = target: AP-2 complex subunit beta (Homo sapiens) (UniProt P63010); test: inhibitors of arrestin peptide binding to AP2, pilot screen, biochemical, validation set, GST-AP2 beads, flow cytometry (AID 504541;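 active = inhibition above 54%, about 3 SD of non-fluorescent compounds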;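 also: AP2 carries R879A mutation and is captured from E. coli lysate; bead-bound FITC arrestin peptide fluorescence measuring arrestin peptide binding to AP2; 0% = DMSO wells and 100% = excess unlabeled arrestin peptide control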); conditions: FITC arrestin peptide, at 10 µM, stronger effect = higher value, AP2 beta2 appendage fragment, R879A mutant
Sequence of AP-2 complex subunit beta (Homo sapiens) (P63010 whole entry, looked up, the tested form may be a part, one chain of several): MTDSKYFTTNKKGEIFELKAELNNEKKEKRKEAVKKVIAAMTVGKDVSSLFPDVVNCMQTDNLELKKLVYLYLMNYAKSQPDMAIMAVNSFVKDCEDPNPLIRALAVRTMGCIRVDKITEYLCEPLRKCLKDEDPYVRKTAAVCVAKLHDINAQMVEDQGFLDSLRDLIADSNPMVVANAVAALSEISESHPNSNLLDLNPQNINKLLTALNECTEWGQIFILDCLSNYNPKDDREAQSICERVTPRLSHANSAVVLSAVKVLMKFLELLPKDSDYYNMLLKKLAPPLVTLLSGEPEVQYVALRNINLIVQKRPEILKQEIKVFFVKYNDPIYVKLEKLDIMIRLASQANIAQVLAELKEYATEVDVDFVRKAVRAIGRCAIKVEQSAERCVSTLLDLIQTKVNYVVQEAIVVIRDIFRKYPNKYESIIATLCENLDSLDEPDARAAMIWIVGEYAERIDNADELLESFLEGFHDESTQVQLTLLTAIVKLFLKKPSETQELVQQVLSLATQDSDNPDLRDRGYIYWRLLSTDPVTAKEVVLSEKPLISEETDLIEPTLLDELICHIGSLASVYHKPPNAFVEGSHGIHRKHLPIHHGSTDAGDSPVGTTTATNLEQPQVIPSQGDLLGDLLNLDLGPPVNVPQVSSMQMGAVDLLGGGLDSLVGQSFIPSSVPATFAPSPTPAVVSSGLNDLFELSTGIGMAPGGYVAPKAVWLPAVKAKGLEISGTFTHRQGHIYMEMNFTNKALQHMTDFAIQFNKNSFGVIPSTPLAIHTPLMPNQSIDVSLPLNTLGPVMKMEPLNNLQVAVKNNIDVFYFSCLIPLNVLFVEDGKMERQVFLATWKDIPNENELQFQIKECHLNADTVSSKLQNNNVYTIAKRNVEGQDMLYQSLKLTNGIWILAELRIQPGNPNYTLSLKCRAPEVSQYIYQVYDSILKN

[12] = yeast V-ATPase proton transport modulators, S. cerevisiae, pHLuorin, HTS validation (AID 504600);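 also: plate controls were DMSO for no effect and reference compound for full effect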; conditions: S. cerevisiae pHLuorin cytosolic pH, at 10 µM, stronger effect = higher value
[13] = tested on: anti-desmoglein-3 scFv antibody binding to human DSG3; test: inhibitors of anti-DSG3 scFv binding to DSG3, pilot screen, biochemical, validation compound set, bead-based, flow cytometry (AID 588368;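 active = binding below the plate cutoff, the plate median minus 3 SD, with a reading above zero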;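 also: signal is the median channel fluorescence of bead-bound GFP antibody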); conditions: Protein G beads, DSG3-Fc, scFv-GFP binding, at 10 µM, stronger effect = lower value
[14] = inhibitors of fungal efflux pumps CDR1, CDR2, MDR1, pilot screen, validation compound set, multiplex, phenotypic (AID 588506;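 active = efflux inhibition above 0.42, the validation set average plus 4 SD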;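 also: Nile Red retained in cells so higher fluorescence means more efflux inhibition; 0 = negative control wells and 1 = enniatin B 25 µM full block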); conditions: S. cerevisiae pump-expressing triplex, Nile Red efflux flow cytometry; at 10 µM; stronger effect = higher value; the pumps come from Candida albicans
[15] = target: ATP-binding cassette sub-family B member 6 (Homo sapiens) (UniProt Q9NP58); test: ABCB6 transporter inhibitors, pilot screen, K562-ABCB6 cells, flow cytometry, validation set (AID 588550;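 active = inhibition above the screen-wide mean plus 3 SD, about 51%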;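 also: 0% = DMSO wells and 100% = benzethonium chloride 70 µM positive control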); conditions: K562-ABCB6 porphyrin accumulation, 1 h, at 10 µM, stronger effect = higher value
Sequence of ATP-binding cassette sub-family B member 6 (Homo sapiens) (Q9NP58 whole entry, looked up): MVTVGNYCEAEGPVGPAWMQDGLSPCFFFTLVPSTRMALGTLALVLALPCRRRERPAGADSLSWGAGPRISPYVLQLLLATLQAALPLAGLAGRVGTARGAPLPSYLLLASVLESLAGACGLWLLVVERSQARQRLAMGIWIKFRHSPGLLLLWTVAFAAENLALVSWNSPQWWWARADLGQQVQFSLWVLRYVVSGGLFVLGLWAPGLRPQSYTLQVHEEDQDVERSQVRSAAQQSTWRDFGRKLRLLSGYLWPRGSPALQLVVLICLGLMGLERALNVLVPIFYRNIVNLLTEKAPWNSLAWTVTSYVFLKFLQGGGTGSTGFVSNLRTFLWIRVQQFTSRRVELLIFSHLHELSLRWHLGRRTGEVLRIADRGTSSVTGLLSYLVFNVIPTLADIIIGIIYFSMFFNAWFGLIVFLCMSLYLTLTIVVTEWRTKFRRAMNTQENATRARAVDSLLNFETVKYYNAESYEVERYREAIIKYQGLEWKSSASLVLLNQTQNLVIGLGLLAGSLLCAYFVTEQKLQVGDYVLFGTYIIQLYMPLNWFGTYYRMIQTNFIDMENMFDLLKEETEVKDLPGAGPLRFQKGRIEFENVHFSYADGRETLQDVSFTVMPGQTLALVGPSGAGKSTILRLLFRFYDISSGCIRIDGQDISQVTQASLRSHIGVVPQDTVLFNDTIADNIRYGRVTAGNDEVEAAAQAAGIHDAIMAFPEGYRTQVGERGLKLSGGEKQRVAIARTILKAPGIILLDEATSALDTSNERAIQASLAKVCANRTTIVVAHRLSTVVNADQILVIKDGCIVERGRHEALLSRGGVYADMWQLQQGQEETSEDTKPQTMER

[16] = promoters of myeloid differentiation in arrested cells, primary screen, cell-based, GFP/MAC1 double positive, flow cytometry, validation set (AID 588685;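 active = differentiation response of at least 50%, scaled between solvent and reference control, from cells with both markers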;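 also: compound exposure lasts four days before antibody staining and flow analysis; 0% = DMSO wells and 100% = 5 µM fulvestrant positive control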); conditions: ER-HoxA9 marrow cells, stronger effect = higher value, normalized: vehicle 0, fulvestrant 100

CC(C)=CCCC1=CCC2C(=O)NNC(=O)C2C1 (stereo not drawn)
active: vesicle binding response [6] 61.5% | response [12] 51.2%
50.6%: double positive events [6]
inactive: percent of DMSO control GFP [1] 98.8% | GFP response vs DMSO [2] 101% | percent response of DMSO control [3] 110% | GFP response vs DMSO [4] 99.9% | GFP response, % of DMSO [5] 99.5% | inhibition [7] -3.16% | superoxide response (% of plate) [8] 104% | aptamer binding inhibition [9] 3% | response [10] -19.2% | inhibition [11] -0.62% | binding (% of control) [13] 103% | efflux inhibition (fraction of control) [14] -0.1 | inhibition [15] 4% | differentiation response [16] -10.4%

CC1=NS(=O)(=O)c2cc(Cl)ccc2N1
inactive: percent of DMSO control GFP [1] 98.8% | GFP response vs DMSO [2] 105% | percent response of DMSO control [3] 93.1% | GFP response vs DMSO [4] 84.1% | GFP response, % of DMSO [5] 97% | vesicle binding response [6] 964% | inhibition [7] -3.57% | superoxide response (% of plate) [8] 104% | aptamer binding inhibition [9] 3% | response [10] -5.04% | inhibition [11] 14.6% | response [12] -1.96% | binding (% of control) [13] 101% | efflux inhibition (fraction of control) [14] -0.1 | inhibition [15] 4% | differentiation response [16] 34.5%
63.9%: double positive events [6]

COC(=O)c1cc(OC)c(OC)cc1NC(=O)CN1C(=O)c2ccccc2C1=O
inactive: percent of DMSO control GFP [1] 97.1% | GFP response vs DMSO [2] 113% | percent response of DMSO control [3] 93.9% | GFP response vs DMSO [4] 118% | GFP response, % of DMSO [5] 99.4% | vesicle binding response [6] 150% | inhibition [7] -22.3% | superoxide response (% of plate) [8] 103% | aptamer binding inhibition [9] -2% | response [10] -5.28% | inhibition [11] -9.37% | response [12] -5.26% | binding (% of control) [13] 98.4% | efflux inhibition (fraction of control) [14] -0.03 | inhibition [15] 2% | differentiation response [16] -23.2%
54.6%: double positive events [6]

Cc1[nH]c2ccccc2c1C(=O)C(=O)NCc1ccco1
inactive: percent of DMSO control GFP [1] 103% | GFP response vs DMSO [2] 104% | percent response of DMSO control [3] 101% | GFP response vs DMSO [4] 112% | GFP response, % of DMSO [5] 113% | vesicle binding response [6] 151% | inhibition [7] -14.7% | superoxide response (% of plate) [8] 97.1% | aptamer binding inhibition [9] 8% | response [10] -22.4% | inhibition [11] 5.02% | response [12] -4.14% | binding (% of control) [13] 106% | efflux inhibition (fraction of control) [14] -0.04 | inhibition [15] 4% | differentiation response [16] -4%
62%: double positive events [6]

Cc1cc(OC(=O)CNC(=O)OC(C)(C)C)c2c(C)cc(=O)oc2c1
inactive: percent of DMSO control GFP [1] 101% | GFP response vs DMSO [2] 105% | percent response of DMSO control [3] 97.7% | GFP response vs DMSO [4] 108% | GFP response, % of DMSO [5] 111% | vesicle binding response [6] 460% | inhibition [7] 10.8% | superoxide response (% of plate) [8] 107% | aptamer binding inhibition [9] 3% | response [10] -17.2% | inhibition [11] 6.94% | response [12] -0.27% | binding (% of control) [13] 93.1% | efflux inhibition (fraction of control) [14] 0 | inhibition [15] 2% | differentiation response [16] 3.88%
62.2%: double positive events [6]

O=c1ccc2c(o1)/C(=C/C=C(Cl)Cl)CCC2
56.9%: double positive events [6]
inactive: percent of DMSO control GFP [1] 101% | GFP response vs DMSO [2] 101% | percent response of DMSO control [3] 90.1% | GFP response vs DMSO [4] 110% | GFP response, % of DMSO [5] 84% | vesicle binding response [6] 236% | inhibition [7] -7.25% | superoxide response (% of plate) [8] 101% | aptamer binding inhibition [9] 2% | response [12] -6.24% | binding (% of control) [13] 101% | efflux inhibition (fraction of control) [14] -0.06 | inhibition [15] 6% | differentiation response [16] -10.4%
active: response [10] 62.6% | inhibition [11] 60.4%

CCN(CC)CCCNC(=O)C1c2ccccc2Oc2ccccc21
64.1%: double positive events [6]
inactive: percent of DMSO control GFP [1] 100% | GFP response vs DMSO [2] 95.1% | percent response of DMSO control [3] 95.4% | GFP response vs DMSO [4] 89.4% | GFP response, % of DMSO [5] 97.2% | vesicle binding response [6] 1360% | inhibition [7] 13% | superoxide response (% of plate) [8] 101% | aptamer binding inhibition [9] 2% | response [10] 2.25% | inhibition [11] 17% | response [12] -0.98% | binding (% of control) [13] 101% | inhibition [15] -2% | differentiation response [16] 26.6%
active: efflux inhibition (fraction of control) [14] 0.49

COc1ccc(C2CC(c3c(O)cc(C)oc3=O)=NCCS2)c(OC)c1 (stereo not drawn)
64.5%: double positive events [6]
inactive: percent of DMSO control GFP [1] 102% | GFP response vs DMSO [2] 108% | percent response of DMSO control [3] 111% | GFP response vs DMSO [4] 86.8% | GFP response, % of DMSO [5] 96.4% | vesicle binding response [6] 818% | inhibition [7] 36.9% | superoxide response (% of plate) [8] 92% | aptamer binding inhibition [9] 1% | response [10] 19.6% | inhibition [11] 1.7% | response [12] 0.66% | binding (% of control) [13] 108% | efflux inhibition (fraction of control) [14] 0.14 | inhibition [15] -46% | differentiation response [16] -4.64%

COc1cc(NS(=O)(=O)c2ccc(N)cc2)nc(OC)n1
60.1%: double positive events [6]
inactive: percent of DMSO control GFP [1] 98.8% | GFP response vs DMSO [2] 102% | percent response of DMSO control [3] 105% | GFP response vs DMSO [4] 96.5% | GFP response, % of DMSO [5] 98.2% | vesicle binding response [6] 102% | inhibition [7] -1.74% | superoxide response (% of plate) [8] 113% | aptamer binding inhibition [9] 3% | response [10] 1.82% | inhibition [11] 18.1% | response [12] 0.53% | binding (% of control) [13] 96.4% | efflux inhibition (fraction of control) [14] 0.01 | inhibition [15] -1% | differentiation response [16] 14.9%
